Experimental data as given in PubChem BioAssay (NCATS).
Inconclusive results are not listed. A call without a number means that no potency is given here. Values without a mark were called inactive. Calls of active or inactive are those of the source. The call rests on the fitted dose curve; in most records, active means well fitted curve in the direction sought with a large enough effect; inconclusive means small, poorly fitted or top-dose-only effect, or another doubt; inactive means no such curve, though single readings can be large; an effect the other way counts as inactive or inconclusive.

Tests used:
[1] = Quantitative highthroughput screen to assess conditional lethalithy of NOMO1 cells grown in RPMI1640 with untreated serum (RPMI+s) (AID 1963876); conditions: NOMO1 AML cells in RPMI+serum, CellTiter-Glo viability, 48 h; series mostly up to 45.8 µM; further: nearly all actives have a fitted effect of over 35% in size
Summary of the method: (§1)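 Each medium arm—HPLM with 10% dialyzed FBS, or RPMI1640 with 5 mM glucose and 10% untreated or dialyzed FBS—was screened against an 11-point, 3-fold compound titration for 48 h at 37 °C, with CellTiter-Glo luminescence as endpoint.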

[2] = Quantitative highthroughput screen to assess conditional lethalithy of NOMO1 cells grown in RPMI1640 with dialyzed fetal bovine serum (RPMI+ds) (AID 1963877); conditions: NOMO1 in RPMI+dialyzed FBS viability, ATP luminescence, 48 h; series mostly up to 45.8 µM; further: nearly all actives have a fitted effect of over 30% in size
Summary of the method: as §1

[3] = Quantitative highthroughput screen to assess conditional lethalithy of NOMO1 cells grown in Human Plasma-Like Medium with dialyzed fetal bovine serum (HPLM+ds) (AID 1963878); conditions: NOMO1 AML cells in HPLM+ds, CellTiter-Glo viability, 48 h; series mostly up to 45.8 µM; further: nearly all actives have a fitted effect of over 35% in size
Summary of the method: as §1

[4] = Quantitative highthroughput screen to assess conditional lethalithy of P12 Ichikawa cells grown in Human Plasma-Like Medium with dialyzed fetal bovine serum (HPLM+ds) (AID 1963879); conditions: ATP luminescence, 48 h; Potency: viability; series mostly up to 45.8 µM; further: nearly all actives have a fitted effect of over 35% in size
Summary of the method: as §1

[5] = Quantitative highthroughput screen to assess conditional lethalithy of P12 Ichikawa cells grown in RPMI1640 with dialyzed fetal bovine serum (RPMI+ds) (AID 1963880); conditions: ATP luminescence, 48 h; Potency: P12-Ichikawa viability; series mostly up to 45.8 µM; further: nearly all actives have a fitted effect of over 35% in size
Summary of the method: as §1

[6] = Quantitative highthroughput screen to assess conditional lethalithy of SEM cells grown in Human Plasma-Like Medium with dialyzed fetal bovine serum (HPLM+ds) (AID 1963882); conditions: SEM B-ALL cells in HPLM+ds, CellTiter-Glo viability, 48 h; series mostly up to 45.8 µM; further: nearly all actives have a fitted effect of over 35% in size
Summary of the method: as §1

[7] = Quantitative highthroughput screen to assess conditional lethalithy of SEM cells grown in RPMI1640 with unreated serum (RPMI+s) (AID 1963883); conditions: SEM B-ALL cells, CellTiter-Glo viability, 48 h; series mostly up to 45.8 µM; further: nearly all actives have a fitted effect of over 35% in size
Summary of the method: as §1

[8] = Quantitative highthroughput screen to assess conditional lethalithy of SEM cells grown in RPMI1640 with dialyzed fetal bovine serum (RPMI+ds) (AID 1963884); conditions: SEM B-ALL cells, RPMI+dialyzed FBS, CellTiter-Glo viability, 48 h; series mostly up to 45.8 µM; further: nearly all actives have a fitted effect of over 35% in size
Summary of the method: as §1

[9] = Cellular viability qHTS for adrenocortical cancer (ACC) cell line SW-13 (AID 1963989); conditions: SW-13 ACC cells viability, CellTiter-Glo, 48 h; activity (max response): stronger effect = lower value; further: nearly all actives have a fitted effect of over 65% in size;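 on activity (max response): cells grown in serum-free medium with ITS supplement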
Summary of the method: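 IC50 and maximal-response values come from four-parameter logistic fits of titration data. SW-13 cells in serum-free medium received compounds (up to 46 uM final) for 48 h before CellTiter-Glo luminescence.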

[10] = Cellular viability qHTS for adrenocortical cancer (ACC) cell line NCI-H295R (AID 1963990); conditions: CellTiter-Glo ATP luminescence, 48 h; series mostly up to 46.1 µM; further: nearly all actives have a fitted effect of over 60% in size
Summary of the method: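 Adrenocortical carcinoma cells, suspended at 300 000 cells/mL in serum-free DMEM plus ITS, rested overnight before pin transfer of compound. After two days' incubation, ATP-dependent luminescence was recorded and curve-fitted.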

[11] = Quantitative highthroughput screen to assess conditional lethalithy of P12 Ichikawa cells grown in RPMI1640 with untreated serum (RPMI+s) (AID 1963881); conditions: ATP luminescence, 48 h; Potency: viability; series mostly up to 45.8 µM; further: nearly all actives have a fitted effect of over 35% in size
Summary of the method: as §1
Potency means the concentration at half of the fitted maximal effect.

Compound	Potency [1]	Potency [2]	Potency [3]	Potency [4]	Potency [5]	Potency [6]	Potency [7]	Potency [8]	activity (max response) [9]	Potency [10]	Potency [9]	Potency [11]
CN(C)CCc1c[nH]c2ccc(Cn3cncn3)cc12	1.05 µM (active)	1.18 µM (active)	0.833 µM (active)	1.18 µM (active)	0.935 µM (active)	0.372 µM (active)	0.132 µM (active)	0.264 µM (active)				
COc1cc(F)c(C(C)C)cc1-c1ccc(C(F)(F)F)cc1CN1C(=O)O[C@H](c2cc(C(F)(F)F)cc(C(F)(F)F)c2)[C@@H]1C	inactive	inactive	inactive	inactive	inactive	inactive	inactive	inactive	-14.8%	inactive		
COc1cc(O)c2c(c1)C1OC1C[C@H](O)[C@H](O)C(=O)C=CC[C@H](C)OC2=O (some centres undefined)	13.2 µM (active)	13.2 µM (active)	10.5 µM (active)	18.7 µM (active)	18.7 µM (active)		7.43 µM (active)	4.18 µM (active)		15.8 µM (active)	15.8 µM (active)	
CN(C)CC=CC(=O)Nc1cc2c(Nc3ccc(F)c(Cl)c3)ncnc2cc1O[C@H]1CCOC1	1.87 µM (active)	1.87 µM (active)	1.66 µM (active)	1.66 µM (active)		1.05 µM (active)	0.743 µM (active)	1.18 µM (active)				1.87 µM (active)
C[C@@H]1[C@H](C)CC[C@]2(C(=O)O)CC[C@]3(C)C(=CC[C@@H]4[C@@]5(C)C[C@@H](O)[C@H](O)[C@@](C)(CO)[C@H]5CC[C@]43C)[C@@H]12	inactive	inactive	inactive	inactive								inactive
C[C@]12C=CC(=O)N[C@@H]1CC[C@H]1[C@H]3CC[C@@H](C(=O)Nc4cc(C(F)(F)F)ccc4C(F)(F)F)[C@@]3(C)CC[C@@H]12	inactive	inactive	inactive	inactive		inactive	inactive	inactive				inactive
Cc1coc2c1C(=O)C(=O)c1c-2ccc2c(C)cccc12	inactive	inactive	inactive	inactive	inactive	inactive		inactive				
C[C@H]1Oc2cc(cnc2N)-c2c(nn(C)c2C#N)CN(C)C(=O)c2ccc(F)cc21	inactive	inactive	inactive	inactive	inactive	inactive	inactive	inactive	-27%	17.8 µM (active)		
CCOC(=O)N1CCN([N+]([O-])=NOc2cc(ON=[N+]([O-])N3CCN(C(=O)OCC)CC3)c([N+](=O)[O-])cc2[N+](=O)[O-])CC1	inactive	inactive	inactive	inactive		inactive	inactive	inactive				inactive
CCN(CC)CCOc1ccc(C(=C(Cl)c2ccccc2)c2ccccc2)cc1	inactive	inactive	inactive	inactive	20.9 µM (active)	inactive	inactive	inactive				
COc1ccc(C=Cc2cc(OC)c(OC)c(OC)c2)cc1O	inactive	inactive	inactive	inactive			inactive					inactive
Cc1c(C)c2c(c(C)c1O)CCC(C)(COc1ccc(CC3SC(=O)NC3=O)cc1)O2 (centres undefined)	inactive	inactive	inactive	inactive		16.6 µM (active)				inactive		inactive
CCCNS(=O)(=O)Nc1ncnc(OCCOc2ncc(Br)cn2)c1-c1ccc(Br)cc1	inactive	inactive	inactive	inactive	inactive	inactive				inactive		
O=C1NC(=O)C(=Cc2ccc(-c3ccc(F)cc3O)o2)S1	inactive	10.5 µM (active)	inactive	inactive			inactive					6.62 µM (active)
O=C(C=Cc1cccc(S(=O)(=O)Nc2ccccc2)c1)NO	17.1 µM (active)	12.1 µM (active)	13.6 µM (active)	4.81 µM (active)		0.679 µM (active)	0.605 µM (active)	0.762 µM (active)				4.29 µM (active)
CCCCCCOC(=O)N=C(N)c1ccc(NCc2nc3cc(C(=O)N(CCC(=O)OCC)c4ccccn4)ccc3n2C)cc1	26.4 µM (active)	26.4 µM (active)	20.9 µM (active)	inactive		inactive	inactive	inactive				
CCCCN1CCC(CNC(=O)c2c3n(c4ccccc24)CCCO3)CC1	inactive	inactive	inactive	18.7 µM (active)			inactive	inactive				16.6 µM (active)
O=C(O)[C@H](Cc1c[nH]c2ccccc12)N1C(=O)c2ccccc2C1=O	inactive	inactive	inactive	inactive	inactive	inactive			-15.6%	inactive		
CCCCOCCOc1nc(-c2ccc(C(=O)O)c(F)c2)sc1C	inactive	inactive	inactive	inactive		inactive	inactive	inactive	-9.17%	inactive		inactive

Compound	Potency [1]	Potency [2]	Potency [3]	Potency [4]	Potency [5]	Potency [6]	Potency [7]	Potency [8]	activity (max response) [9]	Potency [10]	Potency [9]	Potency [11]
C#C[C@]1(O)CC[C@H]2[C@H]3CCc4cc(OC)ccc4[C@H]3CC[C@@]21C	inactive	inactive	inactive	inactive		inactive	inactive	inactive				inactive
C=CC(=O)Nc1cccc(Nc2nc(NC3CCC(N(C)C)CC3)nc3c2ncn3C(C)C)c1 (centres undefined)	2.96 µM (active)	2.35 µM (active)	2.35 µM (active)	3.32 µM (active)		1.05 µM (active)	2.09 µM (active)	1.05 µM (active)				3.32 µM (active)
CC(C(C)N1CC(=O)NC(=O)C1)N1CC(=O)NC(=O)C1 (centres undefined)	inactive	inactive	inactive	13.2 µM (active)					12.5%	inactive		1.66 µM (active)
C[C@]12CCC3c4ccc(O)cc4CCC3C1CCC2=O (some centres undefined)	inactive	inactive	inactive	inactive			inactive		-21%	inactive		inactive
O=C(O)C1=CO[C@@H](O[C@@H]2O[C@H](CO)[C@H](O)[C@H](O)[C@H]2O)[C@@H]2C(CO)=CC[C@H]12	inactive	inactive	inactive	inactive		inactive	inactive	inactive				inactive
NC[C@H]1O[C@H](O[C@H]2[C@@H](O)[C@@H](O[C@H]3O[C@H](CO)[C@@H](O)[C@H](N)[C@@H]3O)[C@H](N)C[C@@H]2N)[C@H](N)C[C@H]1O	inactive	inactive	inactive	inactive		inactive	inactive	inactive				inactive
CC(=O)N1CCN(c2ccc(OCc3nn(C)c(C)c3-c3cccc4c(CCCOc5cccc6ccccc56)c(C(=O)O)n(Cc5cccnc5)c34)cc2)CC1	1.66 µM (active)	2.64 µM (active)	2.35 µM (active)	10.5 µM (active)		inactive		inactive				10.5 µM (active)
CC[C@@H]1C=C(C)C[C@H](C)C[C@H](OC)[C@H]2O[C@@](O)(C(=O)C(=O)N3CCCC[C@@H]3C(=O)O[C@H](C(C)=C[C@@H]3CC[C@H](Cl)[C@H](OC)C3)[C@H](C)[C@@H](O)CC1=O)[C@H](C)C[C@H]2OC	inactive	inactive	inactive	inactive	inactive		inactive	1.48 µM (active)				
Cc1oncc1C(=O)Nc1ccc(C(F)(F)F)cc1	inactive	inactive	inactive	inactive		inactive	inactive			inactive		inactive
CC(=O)N[C@@H]1[C@H](O[C@@H]2c3ccc(c(Cl)c3)Oc3cc4cc(c3O[C@H]3O[C@H](CO)[C@@H](O)[C@H](O)[C@H]3NC(=O)CCCCCCCC(C)C)Oc3ccc(cc3Cl)C[C@H]3NC(=O)[C@H](N)c5ccc(O)c(c5)Oc5cc(O)cc(c5)[C@H](NC3=O)C(=O)N[C@H]4C(=O)N[C@H]3C(=O)N[C@@H]2C(=O)N[C@@H](C(=O)O)c2cc(O)cc(O[C@H]4O[C@H](CO)[C@@H](O)[C@H](O)[C@H]4O)c2-c2cc3ccc2O)O[C@H](CO)[C@@H](O)[C@@H]1O	inactive	inactive	inactive	inactive		inactive	inactive	inactive				inactive
Cc1ccc([N+](=O)[O-])cc1S(=O)(=O)N(C)N=Cc1cnc2ccc(Br)cn12	0.0935 µM (active)	0.105 µM (active)	0.0526 µM (active)	0.166 µM (active)		0.059 µM (active)	0.0662 µM (active)	0.0833 µM (active)				0.132 µM (active)
Cc1cccc(N(C)C(=S)Oc2ccc3ccccc3c2)c1	inactive	inactive	inactive	inactive		inactive	inactive	inactive	2.38%	inactive		inactive
OCC(O)C(O)C(O)CO (centres undefined)	inactive	inactive	inactive	inactive								inactive
O=C(c1ccc(F)c(F)c1Nc1ccc(I)cc1F)N1CC(O)([C@H]2CCCCN2)C1	0.743 µM (active)	0.743 µM (active)	0.526 µM (active)	8.33 µM (active)		inactive						8.33 µM (active)
COc1cc(OC)cc(-c2ccc3ncc4ccc(=O)n(-c5ccc(N6CCNCC6)c(C(F)(F)F)c5)c4c3c2)c1	inactive	8.33 µM (active)	14.8 µM (active)	10.5 µM (active)		14.8 µM (active)	16.6 µM (active)					
CC(=O)O[C@H]1C[C@@H]2CC[C@H]3[C@H]4C[C@H]([N+]5(C)CCCCC5)[C@@H](OC(C)=O)[C@@]4(C)CC[C@@H]3[C@@]2(C)C[C@H]1[N+]1(C)CCCCC1	inactive	inactive	inactive	inactive		inactive	inactive	inactive	7.56%	inactive		inactive
O=c1c(O)c(-c2ccc(O)cc2)oc2cc(O)cc(O)c12	inactive	inactive	inactive	inactive	inactive	inactive			-9.76%	inactive		
C=C1C[C@@]2(O)O[C@@]3(C[C@H]2C(C)C)[C@H](C)CC[C@H]13	inactive	inactive	inactive	inactive		inactive		inactive				inactive
